D3 ag = agonists of human D3 dopamine receptor. P35462. D3R DiscoveRx beta-arrestin cells, luminescence, 90 min. max activation, %. 410,000 compounds, 0.58% hits. AID 652048; in the data active = max activation above about 30%
Target sequence (P35462 whole entry, looked up): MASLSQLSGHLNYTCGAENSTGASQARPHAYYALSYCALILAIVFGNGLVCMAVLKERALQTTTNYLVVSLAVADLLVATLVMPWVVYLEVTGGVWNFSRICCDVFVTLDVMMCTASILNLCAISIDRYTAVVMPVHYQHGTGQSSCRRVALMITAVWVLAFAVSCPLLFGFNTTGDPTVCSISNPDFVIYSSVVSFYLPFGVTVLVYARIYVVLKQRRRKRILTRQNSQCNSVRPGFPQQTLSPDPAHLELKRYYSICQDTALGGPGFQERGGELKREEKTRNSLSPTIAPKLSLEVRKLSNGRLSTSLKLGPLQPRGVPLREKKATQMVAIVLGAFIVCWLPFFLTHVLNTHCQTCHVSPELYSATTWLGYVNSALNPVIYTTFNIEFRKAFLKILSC
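Agonist mode: compounds and dopamine controls were applied to plated cells for 90 min at 37 degrees C after an overnight attachment at 1500 cells/well. Luminescent read-out followed 30 - 60 minutes at room temperature with DiscoveRx detection reagent.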
GLP-1R inv ag = inverse agonists of human GLP-1 receptor; P43220; HEK293 GLP-1R CRE-luciferase, luminescence, 24 h; GLP-1R form is constitutively active; Potency, µM (doses to about 38.3 µM), hits mostly inhibitors; 410,000 compounds, 1.6% hits; AID 624417; also: nearly all actives have a fitted effect of over 55% in size
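Seeding at 200 cells/uL, 12 h culture, 24 hr compound treatment, then luciferase reagent and a luminescence read; cells are HEK293 stably expressing a constitutively active GLP-1R plus cAMP-responsive luciferase.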
DRD3 antagonist = antagonists of human D3 dopamine receptor; max response, negative = inhibition, %; D3R cells, DiscoveRx beta-arrestin luminescence, antagonist mode; active compounds read low; 360,000 compounds, 2.5% hits; in the data active = max response below about -50%; inconclusive = no clear call, values can overlap the other calls
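Cells plated overnight at 1500 cells/well, then exposed to library compounds with dopamine controls for 90 minutes at 37 degrees C. DiscoveRx reagent added for 30–60 minutes at room temperature; luminescence read, quantitative HTS format.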
GLP1R ag = activates the human GLP-1 receptor; 380,000 compounds, 0.007% hits; HEK293 GLP-1R CRE-luciferase, luminescence, 4-6 h; cells express a hypersensitive GLP-1R form; Potency, µM (titrated, usually from 45.6 µM), most hits filed as activators; P43220
Large screens that a line does not name were inactive. An excerpt weighted towards active compounds, which were near 4.3% of everything screened. Unless noted, calls follow the shape of the dose curve; as a rule, active = well fitted curve in the direction sought with a large enough effect; inconclusive = small, poorly fitted or top-dose-only effect, or another doubt; inactive = no such curve, though single readings can be large; an effect the other way counts as inactive or inconclusive.

Cc1ccc(C(=O)NC(=S)Nc2ccc(-c3ccc(CO)o3)cc2)cc1	D3 ag 61
CCS(=O)(=O)c1ccc2oc(SCC(=O)NCCc3ccc(F)cc3)nc2c1	none
Cc1cc(C)c(-c2csc(NC(=O)c3cc([N+](=O)[O-])ccc3N3CCOCC3)n2)c(C)c1	GLP-1R inv ag 8.91µM
Cc1cccc(/C=N/NC(=O)c2cccc([N+](=O)[O-])c2)n1	DRD3 antagonist -50
O=C(CSc1nnc(Cc2cccs2)n1Cc1ccco1)Nc1ccc(Br)cc1	GLP-1R inv ag 3.5µM
CCC(C)c1ccc(NC(=S)Nc2ccc(OC)cc2C)cc1 (configuration not stated)	GLP-1R inv ag inconclusive, DRD3 antagonist -133
O=C(NCCCN1CCN(c2ccccc2F)CC1)c1ccc2nc(N3CCCCC3)sc2c1	none (no result: DRD3 antagonist, GLP1R ag)
O=C(c1ccc2[nH]c3c(c2c1)CCCC3)N1CCN(c2ccc(F)cc2)CC1	GLP-1R inv ag inconclusive
Cc1ccc(C(=O)NCCN2CCC(n3c(=O)[nH]c4ccccc43)CC2)cc1F	GLP-1R inv ag inconclusive, DRD3 antagonist -70
O=C1CN(CC(=O)Nc2cccc(Cl)c2Cl)c2ccccc2N1	GLP-1R inv ag 10µM
CCOc1ccc2c(c1)c(=O)c(S(=O)(=O)c1ccc(CC)cc1)cn2Cc1cccc(Cl)c1	none (no result: DRD3 antagonist, GLP1R ag)
CCOC(=O)Cn1c(=O)oc2cc(S(=O)(=O)N3CCN(c4cccc(Cl)c4)CC3)ccc21	none (no result: DRD3 antagonist, GLP1R ag)
CCOc1ccccc1OCCN1CCCC1	none
COc1ccc(Cl)cc1NC(=O)c1ccc2nc(Cc3ccccc3)oc2c1	GLP-1R inv ag inconclusive (no result: DRD3 antagonist, GLP1R ag)
O=C(NCc1ccc(Cl)cc1)C(=O)Nc1cccc(Br)c1	none (no result: DRD3 antagonist, GLP1R ag)
Cc1ccc(S(=O)(=O)N(CC(O)Cn2c3ccccc3c3ccccc32)c2cccc(C(=O)N(C)C)c2)cc1 (configuration not stated)	GLP-1R inv ag inconclusive (no result: DRD3 antagonist)
CCN1CCC(O)(/C=C/c2ccc(C(C)C)cc2)C(C(=O)/C=C/c2ccc(C(C)C)cc2)C1 (configuration not stated)	GLP-1R inv ag inconclusive, DRD3 antagonist -65.7
CCCc1nc2ccc(Br)cn2c1Cc1ccccc1OC	D3 ag 77.6, GLP-1R inv ag inconclusive
Cc1ccc(-c2csc3ncnc(N4CCN(Cc5ccccc5)CC4)c23)cc1	none
CCCOc1ccc(NC(=O)CNC(=O)c2cc(OC)cc(OC)c2)cc1OCCC	DRD3 antagonist -58
Cc1ccc(O)c(N)c1	DRD3 antagonist -105
O=C(CCCC1=NS(=O)(=O)c2ccccc2N1)N1CCN(c2ccc([N+](=O)[O-])cc2)CC1	none
CC1(c2nc3ccccc3[nH]2)c2ccccc2C(=O)N1Cc1ccccc1 (configuration not stated)	DRD3 antagonist -55
Cc1ccc(C(=O)O/N=C/c2c(N3CCOCC3)n(C)c3ccccc23)cc1	D3 ag 53, GLP-1R inv ag inconclusive
c1ccc(OCCOCCN2CCc3ccccc3C2)cc1	GLP-1R inv ag inconclusive, DRD3 antagonist -111
COc1cccc(CNC(=O)Cn2cc3c(n2)-c2c(oc(C(=O)N4CCOCC4)c2C)CC3)c1	none (no result: DRD3 antagonist, GLP1R ag)
Cn1c(=O)oc2cc(S(=O)(=O)N3CCCC(C(=O)NCCN4CCOCC4)C3)ccc21 (configuration not stated)	none
Cc1ccccc1NC(=O)c1c(Cl)nc(C)c(Cl)c1C	none
COc1cccc(-c2nn(C)c3sc(C(=O)N4CCN(c5cccc(C)c5)C(C)C4)cc23)c1 (configuration not stated)	D3 ag 48, GLP-1R inv ag inconclusive (no result: DRD3 antagonist, GLP1R ag)
Cc1ccc(S(=O)(=O)Nc2nc3ccccc3nc2Nc2cccc(S(=O)(=O)N3CCCC3)c2)cc1	D3 ag 32, GLP-1R inv ag inconclusive
O=C(NCCC1=CCCCC1)c1ccc(Cl)c(S(=O)(=O)Nc2ccccc2)c1	GLP-1R inv ag inconclusive
O=C(CN1C=NS(=O)(=O)c2ccccc21)Nc1ccc(Br)cc1	none (no result: DRD3 antagonist, GLP1R ag)
Cc1ccc(C(C(=O)NC(C)(C)C)N(CC2CCCO2)C(=O)CCC(=O)Nc2ccccn2)cc1 (configuration not stated)	D3 ag 48
N#CCc1ccc(NC(=O)c2ccc(CN3CCc4ccccc4C3)cc2)cc1	DRD3 antagonist -53.3
CCOC(=O)c1ccc(NC(=S)N(CCCN2CCCC(C)C2)Cc2cccs2)cc1 (configuration not stated)	GLP-1R inv ag inconclusive, DRD3 antagonist -86.8
CC(=O)c1ccc(OCc2cn(CC(=O)c3ccc(O)cc3)nn2)cc1	none
COC(=O)c1c(-c2ccccc2)csc1N	none
CCCCCc1ccc(C(=O)CCCC)c(=S)[nH]1	D3 ag 30.5
Cc1cc(C(=O)N2CCCC(C(=O)c3cc(F)ccc3F)C2)c(C)o1 (configuration not stated)	DRD3 antagonist -56
C=CCc1ccc(OCC(O)CN2CCN(Cc3ccc(Cl)cc3)CC2)c(OC)c1 (configuration not stated)	GLP-1R inv ag inconclusive, DRD3 antagonist -73
CC1=C(C(=O)Nc2ccccc2C)C(c2sccc2C)n2ncnc2N1 (configuration not stated)	none (no result: DRD3 antagonist)
Cc1cc(N2CCCN(C)CC2)nc2cc(Cl)ccc12	GLP-1R inv ag inconclusive, DRD3 antagonist inconclusive
Cc1cc2cc(CNC(=S)Nc3ccc(OC(F)(F)F)cc3)ccc2[nH]1	GLP-1R inv ag 11.2µM
CC(C)NC(=O)[C@]1(C)CCC[C@@]2(C)C3CC[C@@]4(C)C[C@]3(CCC21)CC4=O (some centres not stated)	none
Cc1ccc([C@H]2C(C(=O)O)=CC[C@@H](c3ccc(Cl)c(Cl)c3)N2S(=O)(=O)c2ccc(C)cc2)cc1	GLP-1R inv ag 10µM
CC(O)C1CCC2C3CCC4CC(O)CCC4(C)C3CCC12C (configuration not stated)	none (no result: D3 ag, GLP-1R inv ag, DRD3 antagonist)
Cc1ccc(C(NC(=O)C2CCN(Cc3ccc(Oc4ccccc4)cc3)CC2)c2ccccn2)cc1 (configuration not stated)	GLP-1R inv ag inconclusive, DRD3 antagonist -83
CC1=Nc2cc(C(=O)NC3CCCC3)ccc2Sc2ccc(Cl)cc21	GLP-1R inv ag 1.6µM (no result: DRD3 antagonist, GLP1R ag)
O=C(NC(NC(=S)Nc1ccccc1Cl)C(Cl)(Cl)Cl)c1cccc(Cl)c1 (configuration not stated)	GLP-1R inv ag 2.8µM, DRD3 antagonist inconclusive
O=C(c1cc2c(s1)CCCC2)N1CCN(Cc2ccc3c(c2)OCO3)CC1	GLP-1R inv ag 13µM
COc1ccc(/C=N/NC(=O)c2ccncc2)cc1CN1CCN(c2ccc(F)cc2)CC1	DRD3 antagonist -55.0
CC(C)c1ccccc1OCC(=O)NC1CCCc2ccccc21 (configuration not stated)	GLP-1R inv ag inconclusive
COC(=O)c1cc(COc2ccc3ccc(=O)oc3c2)c(C)o1	DRD3 antagonist -68
O=C1C2ON(c3ccccc3)C(c3cccnc3)C2C(=O)N1c1ccccc1 (configuration not stated)	none
CC(=O)c1cccc(CN2CCCC(C(=O)c3ccc4c(c3)OCO4)C2)c1 (configuration not stated)	GLP-1R inv ag inconclusive
COc1ccccc1CNC(=O)c1cnn(-c2ccc(F)cc2F)c1C1CCN(C(=O)OC(C)(C)C)CC1	GLP-1R inv ag inconclusive (no result: DRD3 antagonist, GLP1R ag)
Fc1ccccc1COc1ccc(Br)cc1CNCc1ccncc1	GLP-1R inv ag inconclusive, DRD3 antagonist -68
CC1CC(C)CN(S(=O)(=O)c2ccc(C(C)(C)C)cc2)C1 (configuration not stated)	GLP-1R inv ag 2µM
Cc1ccc(S(=O)(=O)Nc2ccc(NC(=O)CN3CCCCC3)cc2)cc1	GLP-1R inv ag inconclusive, DRD3 antagonist -60.3
